Screens: PubChem BioAssay, National Center for Advancing Translational Sciences (NCATS)
The list is not random: actives were taken first. Their share in the collection is about 7.8%.
HCV inhibitor: inhibitors of hepatitis C virus infection. Huh7.5.1 HCVcc-Cre infection, luciferase reporter, 44 h. Potency, µM (titrated, usually from 41.8 µM), without a hit: at the top dose activity change, negative = inhibition, usual class: inhibitors. 340,000 compounds, 3.4% hits. AID 651820; active = well fitted inhibition curve with a large enough effect; inconclusive = small, poorly fitted or top-dose-only effect, or another doubt; inactive = no such curve, though single readings can be large or run the other way; also: potency is read from the fitted curve at half-maximal effect
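Infectious HCVcc-Cre (~0.5 moi) was added to cells just after compound, with cells seeded 4 h earlier at 1,000 per well. Luciferase activity after 44 h culture reported infection; substrate was incubated 15 min at room temperature before reading.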
Lassa entry inh: Lassa virus entry inhibition | 300,000 compounds, 1.2% hits | AID 540256 | Lassa virus pseudotype entry inhibition, cell reporter | Potency, µM (series often up to 37.9 µM), for inactives: top-dose activity change, negative = inhibition, most hits filed as inhibitors; calls by dose curve; tested in HEK293 cells; also: potency is read from the fitted curve at half-maximal effect; nearly all actives have a fitted effect of over 50% in size
Vaccinia mCherry: vaccinia inhibition (mCherry reporter). Potency, µM (highest dose often 36.5 µM), for the others: at the top dose activity change, negative = inhibition, hits mostly inhibitors. Vaccinia virus mCherry reporter infection, fluorescence. 310,000 compounds, 0.63% hits; calls by dose curve; tested in A549 cells; also: potency is read from the fitted curve at half-maximal effect; nearly all actives have a fitted effect of over 35% in size
HCMV inh: human cytomegalovirus inhibition | HFF cells, HCMV-luciferase reporter, 72 h; stronger effect = lower value | activity change, negative = inhibition, % at 57.5 µM | 410,000 compounds, 4.5% hits | AID 1259415; in the data active = activity change below about -60%; inconclusive = no clear call, values can overlap the other calls; inactive = above about -39%
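Two compound doses tested in HFFs infected with HCMV-luciferase, MOI 1 PFU/cell, 72 h at 37C. Lysate luminescence read with OneGlo; data normalized against buffer-only and 10uM Salinomycin inhibitor controls.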
Marburg entry inh: blocks Marburg virus binding to or entry into cells; Marburg virus pseudotyped entry inhibition, cell reporter; Potency, µM (doses to about 37.8 µM), for inactives: at the highest dose activity change, negative = inhibition, actives largely listed as inhibitors; 300,000 compounds, 1.8% hits; AID 540276; calls by dose curve; tested in HEK293 cells; also: potency is read from the fitted curve at half-maximal effect
VACV Venus inh: inhibitors of vaccinia virus (Venus reporter) | 330,000 compounds, 0.46% hits | Vaccinia virus Venus reporter expression, fluorescence | Potency, µM (series often up to 36.5 µM), inactives show at the top dose activity change, negative = inhibition, most hits filed as inhibitors; calls by dose curve; tested in A549 cells; also: potency is read from the fitted curve at half-maximal effect; nearly all actives have a fitted effect of over 30% in size
The depositor's hits bear a star; i = inactive; ? = inconclusive; . = no result given; ! = not confirmed by another sample; [ ] = another dose, or the depositor's remark. % is scaled to controls: 0 for no effect and ±100 for the full control effect.

SMILES	HCV inhibitor	Lassa entry inh	Vaccinia mCherry	HCMV inh	Marburg entry inh	VACV Venus inh
Brc1cc(Br)c2nc3c(cc2c1)CCC3	10µM*	.	.	-26.6	.	.
COc1ccc2c(CNCc3ccccc3OC)c(C(=O)O)n(Cc3ccc(F)cc3Cl)c2c1	.	15.9%[46.1 µM]	i	7.4	.	-4.6%
O=C1C(=O)N(CNc2ccccn2)c2ccccc21	-6.3%	?	.	-67.7*	?	.
Cc1ccc(/C=C2/SC(=S)N(CCC(=O)N3CCN(C)CC3)C2=O)cc1	?	2.8%	-8.6%	-74.1*	?	-6.4%
Cc1cccc(-c2nc(C#N)c(N3CCCCCC3)o2)c1	25.1µM*	-1.5%	i	-7.9	13.9%	-12.7%
Cc1ccc2occ(CC(=O)N(Cc3ccccc3Cl)C3CCS(=O)(=O)C3)c2c1 (stereo not given)	.	-24.4%[46.1 µM]	-3.1%	1.6	-3.0%[46.1 µM]	-7.8%
COc1ccccc1NC(=O)N1CCN(c2cccc(C(F)(F)F)c2)CC1	11.2µM*	8.1%	.	-36.8	19.5%	.
COCCNc1nc(Nc2ccc(C)cc2C)c2sccc2n1	.	.	-10.8%	-76.0*	.	-28.6%
CC(C)C[C@H]1CN([C@@H](CC(C)C)CN2CCC[C@@H]2CN2C(=S)NC[C@@H]2Cc2ccc(O)cc2)C(=S)N1CCc1ccccc1	.	.	-15.2%	-7.0	.	-16.0%
CCN(CC)S(=O)(=O)c1cccc(-c2nnc(SCCOc3ccccc3C)o2)c1	12.6µM*	-39.5%	.	?	?	.
C/C(=N\NC(=O)C1COc2ccccc2O1)c1cccs1 (stereo not given)	-2.4%	11.7%	-13.8%	-60.2*	5.1%	-11.1%
COc1ccc(-c2onc(C)c2C)cc1S(=O)(=O)N1CCN(c2ccc(Cl)cc2)CC1	.	-7.9%[46.1 µM]	-11.6%	?	.	-5.2%
Cc1ccc(CSc2nnc3nc(C)cc(C)n23)cc1	9.3%	20.2%	.	-83.7*	?	23.4%
COc1c(C)cc(C(=O)C2CCCN(Cc3ccc(Oc4ncccn4)cc3)C2)cc1C (stereo not given)	?	.	.	-83.0*	.	.
COc1ccc2c3c1OC1C(=O)CC[C@@]4(O)[C@@H](C2)N(C)CC[C@]314 (stereo not given in full)	?	.	-24.1%	-80.1*	.	-11.3%
Cc1ccc(C2=CC(=O)C[C@H](c3ccc4c(c3)OCO4)C2)cc1	-29.3%	.	-4.2%	-38.3	.	-7.5%
Cc1c(C(=O)NCC2(N3CCOCC3)CCCC2)cnn1-c1nccc(-c2ccccc2F)n1	.	.	-28.7%	.	.	-20.2%
Cc1c(C(=O)Nc2ccc(-n3cnnn3)cc2)oc2ccccc12	4.3%	-20.0%	-14.1%	-65.5*	17.2%	-7.6%
CCCN(CCC)CCc1ccc(O)c(O)c1	.	23.6%	-14.5%	.	1µM*!	-3.6%
Cc1cc(C(=O)CSc2nn(-c3ccccc3)c(=S)s2)c(C)n1Cc1ccco1	?	-22.4%	.	20.4	-27.3%	.
CC(=O)OCCNc1cc(N2CCN(C)CC2)c2noc3c2c1C(=O)c1ccccc1-3	-11.1%	.	10.4%	-32.3	.	210.0%
COc1ccc(-c2oc3cc(O)c(OC)c(O)c3c(=O)c2OC)cc1	-26.7%	.	-23.3%	109.2	.	-16.8%
COc1ccc(SCc2cc(=O)c3cc(Cl)ccc3[nH]2)cc1	.	-6.5%[46.1 µM]	-16.4%	?	.	-21.4%
CN(C)c1ccc(/C=C/c2ccc3ccccc3[n+]2[O-])cc1	.	.	-8.2%	.	.	i
OC(c1ccc(F)cc1)c1nc(-c2ccc(Cl)cc2)cs1 (stereo not given)	.	.	-27.4%	-66.1*	.	?
SMILES	HCV inhibitor	Lassa entry inh	Vaccinia mCherry	HCMV inh	Marburg entry inh	VACV Venus inh
COc1ccc(C)cc1NC(=O)c1ccc(CN2CCN(c3ccccc3)CC2)cc1	?	?	-5.7%	?	?	-3.2%
CC(=O)Nc1ccc(-c2cc(C(=O)O)c3c(-c4ccccc4)[nH]nc3n2)cc1	.	-8.5%[46.1 µM]	3.8%	5.1	4.4%[46.1 µM]	-1.6%
COc1ccc2cc3cc(C(=O)NCCc4ccccc4)sc3nc2c1Cl	.	23.3%[46.1 µM]	-12.4%	?	.	-10.1%
CC(C)CCN(Cc1ccco1)C(=O)c1cc2c(Cl)nc3ccccc3c2s1	.	-8.1%[46.1 µM]	1.8%	-13.7	-20.8%[46.1 µM]	1.1%
Cn1c(=N)n(CC(O)c2cccc3ccccc23)c2ccccc21 (stereo not given)	11.2µM*	?	.	33.8	?	-6.1%
COc1ccc(OC)c(NC(=O)CSc2nc3n[nH]c(C)c3c(=N)n2-c2cccc(Cl)c2C)c1	?	-6.2%[46.1 µM]	-26.2%	?	17.8µM*	?
c1ccc(-c2ccc(CNC3CC3)cc2)cc1	1.7%	?	-17.1%	-80.2*	13.1%[46.1 µM]	-11.6%
COc1ccc(/C=C/c2ccc3ccccc3n2)c(OC)c1	.	.	-19.3%	.	.	-13.6%
O=C(CNC(=O)c1cccs1)c1ccc(Cl)cc1	-1.0%	-16.0%	i	35.2	?	3.3%
COc1ccc2c(c1)[C@@H](NS(C)(=O)=O)[C@H](C)[C@@H](c1ccccc1)N2C(=O)Nc1ccc(C(F)(F)F)cc1	.	.	.	-25.0	.	.
COc1ccc(C2CC(c3ccc(F)cc3)=NN2c2ccccc2)cc1OC (stereo not given)	?	?	-17.9%	76.8	3.5%	-9.7%
COCc1c(C(=O)NC2CCCC2)cnn1-c1nccc(-c2cccs2)n1	.	.	i	.	.	-8.1%
COc1cc2c(cc1OC)C(c1ccc(-c3ccccc3Cl)o1)=NCC2	5.62µM*	?	.	-19.0	20.6µM*	.
Cc1cccc2cc(CN(C(=O)c3cccc(Cl)c3)c3ccccc3)c(=O)[nH]c12	.	-0.6%[46.1 µM]	-11.6%	17.3	9.4%[46.1 µM]	-4.0%
COc1cccc(NC(=O)CCN2CCN(c3ccccc3)CC2)c1	.	?	-3.0%[7.34 µM]	-75.4*	5.8%[46.1 µM]	-7.2%[7.34 µM]
CCOC(=O)c1nnn2c1nc(Nc1cccc(C(F)(F)F)c1)c1ccccc12	-3.1%	21.5%	-14.0%	-74.3*	?	-16.4%
Cc1cc(Nc2ccccc2)n(-c2nc3ccccc3[nH]2)n1	5.01µM*	?	.	-86.0*	?	?
Cc1ccc(/C=C2\CCC3=C2OC(N)=C(C#N)C3c2ccc(C)cc2)cc1 (stereo not given)	?	-20.6%	i	.	13.6%	4.5%
COc1ccccc1C(=O)NC1(C(F)(F)F)C(=O)NC(C)=C1C#N (stereo not given)	.	1.9%[46.1 µM]	-7.8%	-7.0	-11.4%[46.1 µM]	-5.1%
O=C(NCC(c1cccnc1)N1CCc2ccccc21)c1cccc(Br)c1 (stereo not given)	.	?	-14.5%	-39.2	.	-5.9%
Cc1ccc2c(c1)CN(CCNC(=O)C(C)Oc1ccccc1)CC(C)O2 (stereo not given)	.	.	-13.2%	.	.	-3.4%
CCOc1ccc(CN(C(=O)c2nc(SC)ncc2Cl)C2CCS(=O)(=O)C2)cc1 (stereo not given)	.	-8.6%[46.1 µM]	-6.3%	7.7	-13.7%[46.1 µM]	4.3%
CC(C)(C)c1ccc(OCC(=O)Nc2c(C(=O)c3ccc(F)cc3)oc3ccccc23)cc1	.	3.9%[46.1 µM]	-1.9%	12.9	8.3%[46.1 µM]	1.0%
